Source: PubChem (National Center for Advancing Translational Sciences (NCATS))
A selection: hits, their analogues and other compounds. The true share with any hit is near 18%.
Six1-Eya2 inh – qHTS Assay for Inhibitors of the Six1/Eya2 Interaction; AlphaScreen GST-Six1/His-Eya2 binding, biochemical; hits give low values; activity change, % (concentration not given with the values); 360,000 compounds, 0.56% hits; AID 651725, 2012; in the data active = activity change below about -65%; inconclusive = mostly about -30% to -63%
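Homogeneous AlphaScreen proximity assay pairing GST-Six1 with His-tagged Eya2 (added as 5X mix: 250 nM and 500 nM) in 50 mM Tris pH 8.0, 300 mM NaCl, 1 mM TCEP. Glutathione donor and nickel acceptor beads; 1 h, 37 °C, dark.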
DT40 TDP1 CPT – qHTS for Inhibitors of human tyrosyl-DNA phosphodiesterase 1 (TDP1): qHTS in cells in presence of CPT; 420,000 compounds, 12% hits; chicken DT40 Tdp1-/-;hTDP1 cells + 20 nM CPT, ATP luminescence, 48 h; Potency, µM (doses to about 46.2 µM), without a hit: top-dose activity change, negative = growth inhibition, actives largely listed as inhibitors; note: potency is the fitted concentration of half-maximal effect; nearly all actives have a fitted effect of over 55% in size
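Chicken DT40 Tdp1-/- cells stably complemented with human TDP1 were seeded at 400 cells/well in medium containing 20 nM camptothecin, exposed to pin-transferred compounds, and grown at 37 °C for at least 48 hr. Viability was read as ATP luminescence.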
IL-1B inflam inh – qHTS for Inhibitors of Inflammasome Signaling: IL-1-beta AlphaLISA Primary Screen. THP-1 LPS/ATP IL-1B secretion, AlphaLISA, 16 h; hits give low values. activity change, % at 57.5 µM. 360,000 compounds, 4.7% hits; in the data active = activity change below about -50%; inconclusive = mostly about -30% to -49%
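THP-1 cells pretreated 1 hr with compounds (up to 57.5 uM final), then stimulated with LPS (250 ng/mL final) plus ATP (1.25 mM final); secreted IL-1B measured by AlphaLISA after 16 hr, decreased signal indicating inhibition.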
CtBP-E1A blk – qHTS Assay for Inhibitors of the CtBP/E1A Interaction | activity change, % (no concentration beside the values) | AlphaScreen GST-E1A/His-CtBP binding, 1536-well; hits give low values | 340,000 compounds, 0.49% hits | AID 651724, 2012; in the data active = activity change below about -65%; inconclusive = mostly about -30% to -63%
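Homogeneous bead-based format: GST-tagged E1A captured on glutathione donor beads, His-tagged CtBP on nickel acceptor beads; compounds precede bead addition by 2 h at 37 °C.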
TDP1 inh – qHTS Assay for Inhibitors of Tyrosyl-DNA Phosphodiesterase (TDP1) | 350,000 compounds, 0.28% hits | recombinant TDP1, AlphaScreen DNA substrate cleavage | Potency, µM (highest dose often 130 µM), inactives show top-dose activity change, negative = inhibition, most hits filed as inhibitors | AID 485290, 2010 | Tyrosyl-DNA phosphodiesterase 1 (Homo sapiens), Q9NUW8; note: potency is the fitted concentration of half-maximal effect; nearly all actives have a fitted effect of over 40% in size
Target sequence (Q9NUW8 whole entry, looked up): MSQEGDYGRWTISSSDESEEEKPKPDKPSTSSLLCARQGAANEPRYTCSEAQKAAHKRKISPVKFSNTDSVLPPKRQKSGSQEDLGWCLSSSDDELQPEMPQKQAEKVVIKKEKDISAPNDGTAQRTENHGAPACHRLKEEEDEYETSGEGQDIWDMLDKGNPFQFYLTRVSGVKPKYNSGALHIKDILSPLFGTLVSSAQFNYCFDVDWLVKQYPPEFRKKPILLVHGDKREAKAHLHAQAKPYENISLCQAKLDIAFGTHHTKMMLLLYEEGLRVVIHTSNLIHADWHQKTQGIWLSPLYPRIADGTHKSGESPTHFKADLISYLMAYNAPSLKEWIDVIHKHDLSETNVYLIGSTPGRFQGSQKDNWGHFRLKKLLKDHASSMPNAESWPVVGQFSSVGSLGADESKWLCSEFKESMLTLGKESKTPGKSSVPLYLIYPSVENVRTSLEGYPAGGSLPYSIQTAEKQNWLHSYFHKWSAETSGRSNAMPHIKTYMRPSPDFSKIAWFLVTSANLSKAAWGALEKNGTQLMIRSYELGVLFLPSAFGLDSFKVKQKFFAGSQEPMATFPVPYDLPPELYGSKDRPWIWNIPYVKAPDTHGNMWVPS
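Enzyme-compound mixtures sat 15 min at room temperature, followed by a 5 min reaction with 15 nM final substrate and 10 min with AlphaScreen beads. Recombinant human Tdp1 was used at 1 nM final.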
TDP1 cell noCPT – qHTS for Inhibitors of human tyrosyl-DNA phosphodiesterase 1 (TDP1): qHTS in cells in absence of CPT; 420,000 compounds, 15% hits; Potency, µM (doses to about 46.2 µM), inactives show at the highest dose activity change, negative = growth inhibition, actives largely listed as inhibitors; DT40 Tdp1-/- hTDP1 cells, no CPT, ATP luminescence, 48 h; AID 686978, 2013; note: potency is the fitted concentration of half-maximal effect; nearly all actives have a fitted effect of over 55% in size
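No-CPT arm: Tdp1-/-;hTDP1 DT40 cells (400/well) plus compounds, incubated ≥48 hr at 37 °C. Readout CellTiter-Glo luminescence.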
* marks the source's active call; other numbers are inactive results; ? = inconclusive; . = no result shown; ! = a repeat was not active; [ ] = dose if it differs, or a comment. Unless noted, calls come from the whole dose curve; as a rule, active = well fitted curve in the direction sought with a large enough effect; inconclusive = small, poorly fitted or top-dose-only effect, or another doubt; inactive = no such curve, though single readings can be large; an effect the other way counts as inactive or inconclusive. % is set by controls: 0 for no effect and ±100 for the full control effect.

SMILES	Six1-Eya2 inh	DT40 TDP1 CPT	IL-1B inflam inh	CtBP-E1A blk	TDP1 inh	TDP1 cell noCPT
Cc1ccc(C)c(CN2C(=O)c3ccccc3S(=O)(=O)c3ccc(C(=O)NCCc4ccc(Cl)cc4)cc32)c1	.	-9%	.	.	3%	-12%
O=C(Nc1ccccc1C(=O)Nc1ccccc1C(=O)NCc1ccco1)c1ccco1	-11	16µM*	-2	7	5%	?
CCOc1ccc(NC(=O)c2oc3ccccc3c2NC(=O)CC)cc1	.	.	.	.	-4%	.
CN(C)c1ccc(-c2nc(NCc3cccnc3)c3ccccc3n2)cc1	.	3.7µM*	.	.	5%[56.1 µM]	4.1µM*
CCN1C(=O)CSC1=NC1C2CC3CC(C2)CC1C3 (configuration not stated)	10	?	26	9	1%	?
Nc1ncnc2c1ncn2[C@@H]1O[C@H](CO)[C@H](O)[C@H]1O	.	.	.	.	9%[56.1 µM]	.
Cc1nn(-c2ccccc2)c(Cl)c1/C=N/NC(=O)c1ccco1	-4	3%	6	-4	0%	-23%
Cc1ccc(C(=O)Nc2nc(-c3ccccn3)cs2)o1	-93*	5.8µM*	165	?	12%	3.7µM*
CC1(C(=O)NS(=O)(=O)c2ccc(C#N)cc2)CCN1C(=O)CCC1CCCC1 (configuration not stated)	3	-21%	35	2	.	3%
COc1cccc(C2=Cc3ccc(F)cc3C(CC(C)=O)N2c2ccc(-c3cncnc3)cc2)c1 (configuration not stated)	6	13µM*	15	8	.	16µM*
O=C1c2ccccc2C(c2nnnn2-c2ccc3c(c2)OCCO3)N1CCc1c[nH]c2ccccc12 (configuration not stated)	-6	18µM*	27	2	.	15µM*
COc1cccc(NS(=O)(=O)c2ccc3c(c2)NC(=O)C(C)S3)c1 (configuration not stated)	-2	?	41	3	2%	?
O=C(Nc1ccccc1C(F)(F)F)c1cc(S(=O)(=O)N2CCC3(CC2)OCCO3)ccc1F	1	-8%	6	4	2%	-14%
O=S(=O)(/N=C(/Nc1ccc(Cl)c(S(=O)(=O)Nc2ccccc2Cl)c1)c1ccc(F)cc1)c1ccccc1	2	3%	-75*!	-6	5%	-7%
O=C(Nc1ccccc1)c1ccc(NCc2cccnc2)c(S(=O)(=O)N2CCOCC2)c1	-2	-21%	-9	-4	7%	15µM*
CCOC(=O)c1cc(-c2ccc(C)cc2)n(CCC(=O)NCCCOC)c1C	-6	-22%	-5	-4	7%	-13%
CCN(CC)CCn1c2ccccc2c(=O)c2c(O)ccc(O)c21	-69*	7.3µM*	-3	0	.	21µM*
CC(Sc1nc2ccccc2s1)C(=O)N(C)Cc1ccccc1 (configuration not stated)	5	-5%	-67*	23	-17%	-27%
Cc1ccc(C)c(Cn2nc3c4ccccc4n(Cc4ccccc4)cc-3c2=O)c1	-8	?	0	-8	.	?
CCCn1c(C2CCCN2c2nc(C)cs2)nc2cc(Cl)c(Cl)cc21 (configuration not stated)	-13	?	1	-28	.	?
Cc1ncc2c(c1CNC(=O)c1ccc3c(c1)OCO3)CCN(C(=O)c1noc3c1CCCC3)C2	.	0%[9.04 µM]	.	.	.	-12%
O=C(c1cc(-c2ccccc2Cl)nc2ccccc12)N1CCOCC1	1	-7%	0	-6	4%	-15%
Oc1ccc(C2=NNC(=NCc3ccc4c(c3)OCO4)SC2)c(O)c1	-13	3.7µM*	-7	-19	5%	4.6µM*
CC(=O)c1cc(CN2CCN(Cc3ccc(C)cc3)C(CCO)C2)cs1 (configuration not stated)	1	-13%	-24	.	.	?
Cc1cccc(OCCCn2c(CCNC(=O)C(C)C)nc3ccccc32)c1	1	?	-6	3	2%	16µM*
SMILES	Six1-Eya2 inh	DT40 TDP1 CPT	IL-1B inflam inh	CtBP-E1A blk	TDP1 inh	TDP1 cell noCPT
CC1CCN(Cc2c(C(=O)N/N=C/c3ccc(C(C)(C)C)cc3)nnn2-c2nonc2N)CC1	0	13µM*	43	.	0%	13µM*
CN(Cc1cccc2ncccc12)C(=O)c1cnn(-c2ncc3c(n2)-c2ccccc2CC3)c1C1CC1	.	?	.	.	.	16µM*
Cc1ccc(-n2c(C)nn(Cc3ccc([N+](=O)[O-])cc3)c2=O)cc1	-12	-15%	-5	-26	0%	-24%
O=C(N/N=C1\CCc2ccccc21)c1ccncc1	-14	3%	-5	-9	5%	-30%
O=C(NCc1ccc(Cl)c(Cl)c1)c1cc(C2CCCCN2C(=O)c2ccccn2)on1 (configuration not stated)	4	10µM*	0	-4	.	18µM*
COc1cccc(-c2ccc3ncnc(N4CCN(C)CC4)c3c2)c1	.	13µM*	.	.	.	23µM*
CSc1nc2ccccc2n1CC(=O)Nc1cc(C(F)(F)F)ccc1N1CCOCC1	6	21µM*	0	4	-1%	16µM*
CCCCN1C(=N)N([C@@H](C)CN2CCC[C@H]2CN2C(N)=NC[C@H]2CC(C)C)C[C@H]1Cc1ccccc1	-6	16µM*	-54*	0	-7%	?
O=C(O)CCC/C=C\C[C@@H]1C(/C=C/[C@@H](O)COc2cccc(C(F)(F)F)c2)[C@@H](O)C[C@@H]1O (some centres not stated)	.	5%[4.12 µM]	.	.	5%	-5%[4.12 µM]
CC(C)c1ccc(NC2CCCN(C(=O)c3ccc(N4CCOCC4)cc3)C2)cc1 (configuration not stated)	-8	?	-6	-5	8%	16µM*
